Data from PubChem BioAssay (EPA / NIEHS).
Inconclusive results are not listed. More than one record can exist for a structure, and the calls need not agree. Activity calls are given as the source filed them. Rule for the calls, unless noted: active = hit-call score of the fitted dose curve at least 0.9, where 1 is the maximum; inconclusive = response in the unintended direction; inactive = score below 0.9.

Assays:
[1] = read-out: solute carrier (SLC22A1), SLC22A1 (gene 6580); experiment: LTEA_HepaRG_SLC22A1: Life Technologies and Expression Analysis (LTEA) Assay for solute carrier (SLC22A1) using HepaRG (AID 2283524; active = hit-call score of the fitted dose curve at least 0.9, where 1 is the maximum; inactive = score below 0.9); conditions: mRNA level, 48 h; actives raise or lower the signal
Method in brief: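 Human HepaRG cells were plated 48 h, switched to serum-free induction medium, then exposed in duplicate for 48 h to 8-point half-log series from 100 uM in 0.5% DMSO. SLC22A1 mRNA measured by qRT-PCR, normalized to ACTB/GAPDH/POLR2A, fitted bidirectionally versus DMSO.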

[2] = read-out: Pyruvate Dehydrogenase Kinase 4 (PDK4), PDK4 (gene 5166); experiment: LTEA_HepaRG_PDK4: Life Technologies and Expression Analysis (LTEA) Assay for Pyruvate Dehydrogenase Kinase 4 (PDK4) using HepaRG (AID 2283525; active = hit-call score of the fitted dose curve at least 0.9, where 1 is the maximum; inactive = score below 0.9); conditions: mRNA level, 48 h; actives raise or lower the signal
Method in brief: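 Differentiated human HepaRG cells, pre-cultured 48 h, were exposed in duplicate for 48 h in serum-free induction medium to eight half-log concentrations up to 100 uM in 0.5% DMSO. PDK4 mRNA was quantified by qRT-PCR, normalized to ACTB, GAPDH and POLR2A, bidirectional fitting versus DMSO.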

[3] = read-out: NAD(P)H dehydrogenase [quinone] 1 (NQO1), NQO1 (gene 1728); experiment: LTEA_HepaRG_NQO1: Life Technologies and Expression Analysis (LTEA) Assay for NAD(P)H dehydrogenase [quinone] 1 (NQO1) using HepaRG (AID 2283526; active = hit-call score of the fitted dose curve at least 0.9, where 1 is the maximum; inactive = score below 0.9); conditions: mRNA level, 48 h; actives raise or lower the signal
Method in brief: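 Differentiated HepaRG cells, plated 48 h and then switched to serum-free induction medium, were exposed in duplicate for 48 h to 8-point half-log concentrations up to 100 uM in 0.5% DMSO. mRNA measured by qRT-PCR, normalized to ACTB, GAPDH, POLR2A; bidirectional fit versus DMSO.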

[4] = read-out: Nuclear factor erythroid 2-related factor 2 (Homo sapiens) (UniProt Q16236); experiment: LTEA_HepaRG_NFE2L2: Life Technologies and Expression Analysis (LTEA) Assay for Nuclear factor erythroid 2-related factor 2 (NFE2L2) Transcription Factor using HepaRG (AID 2283527; active = hit-call score of the fitted dose curve at least 0.9, where 1 is the maximum; inactive = score below 0.9;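 note: TaqMan qRT-PCR transcript level normalised to ACTB GAPDH and POLR2A housekeeping genes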); conditions: mRNA level, 48 h; actives raise or lower the signal
Method in brief: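 Differentiated human HepaRG cells in serum-free induction medium were exposed for 48 h to eight concentrations (top 100 uM, half-log dilutions, 0.5% DMSO), in duplicate. NFE2L2 mRNA was quantified by TaqMan qRT-PCR, normalized to ACTB, GAPDH and POLR2A, with bidirectional fitting versus DMSO.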

[5] = read-out: succinate dehydrogenase complex iron sulfur subunit B (SDHB), SDHB (gene 6390); experiment: LTEA_HepaRG_SDHB: Life Technologies and Expression Analysis (LTEA) Assay for succinate dehydrogenase complex iron sulfur subunit B (SDHB) using HepaRG (AID 2283528; active = hit-call score of the fitted dose curve at least 0.9, where 1 is the maximum; inactive = score below 0.9); conditions: mRNA level, 48 h; actives raise or lower the signal
Method in brief: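 Readout is SDHB transcript level by qRT-PCR, normalised to three housekeeping genes and fitted bidirectionally against 0.5% DMSO vehicle. Human HepaRG cells were treated for 48 h at up to 100 uM.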

[6] = read-out: Signal transducer and activator of transcription 3 (Homo sapiens) (UniProt P40763); experiment: LTEA_HepaRG_STAT3: Life Technologies and Expression Analysis (LTEA) Assay for Signal transducer and activator of transcription (STAT3) using HepaRG (AID 2283529; active = hit-call score of the fitted dose curve at least 0.9, where 1 is the maximum; inactive = score below 0.9); conditions: mRNA level, 48 h; actives raise or lower the signal
Method in brief: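 Differentiated human HepaRG cells in serum-free induction medium were exposed in duplicate for 48 h to eight half-log concentrations up to 100 uM in 0.5% DMSO. STAT3 mRNA was quantified by TaqMan qRT-PCR, normalized to ACTB, GAPDH and POLR2A, and fitted bidirectionally against DMSO.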

[7] = read-out: solute carrier (SLCO1B1), SLCO1B1 (gene 10599); experiment: LTEA_HepaRG_SLCO1B1: Life Technologies and Expression Analysis (LTEA) Assay for solute carrier (SLCO1B1) using HepaRG (AID 2283530; active = hit-call score of the fitted dose curve at least 0.9, where 1 is the maximum; inactive = score below 0.9); conditions: mRNA level, 48 h; actives raise or lower the signal
Method in brief: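 Gain or loss of SLCO1B1 mRNA is fitted against the 0.5% DMSO vehicle in human HepaRG liver cells treated 48 h at up to 100 uM in half-log steps. Expression comes from qRT-PCR normalized to endogenous controls.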

[8] = read-out: sulfotransferase 2A1 (SULT2A1), SULT2A1 (gene 6822); experiment: LTEA_HepaRG_SULT2A1: Life Technologies and Expression Analysis (LTEA) Assay for sulfotransferase 2A1 (SULT2A1) using HepaRG (AID 2283531; active = hit-call score of the fitted dose curve at least 0.9, where 1 is the maximum; inactive = score below 0.9); conditions: mRNA level, 48 h; actives raise or lower the signal
Method in brief: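 Cells were plated and cultured 48 h, switched to serum-free induction medium, then dosed in duplicate for 48 h (8 concentrations, max 100 uM). RNA was isolated and SULT2A1 expression measured by qRT-PCR; gain or loss of signal fitted relative to DMSO.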

[9] = read-out: Transforming Growth Factor (TGFA), TGFA (gene 7039); experiment: LTEA_HepaRG_TGFA: Life Technologies and Expression Analysis (LTEA) Assay for Transforming Growth Factor (TGFA) using HepaRG (AID 2283532; active = hit-call score of the fitted dose curve at least 0.9, where 1 is the maximum; inactive = score below 0.9); conditions: mRNA level, 48 h; actives raise or lower the signal
Method in brief: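 Differentiated human HepaRG cells, plated 48 h then switched to serum-free induction medium, were exposed in duplicate for 48 h to 8-point half-log series from 100 uM in 0.5% DMSO. TGFA mRNA measured by qRT-PCR, normalized to ACTB/GAPDH/POLR2A, bidirectional fit versus DMSO.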

[10] = read-out: Transforming Growth Factor (TGFB1), TGFB1 (gene 7040); experiment: LTEA_HepaRG_TGFB1: Life Technologies and Expression Analysis (LTEA) Assay for Transforming Growth Factor (TGFB1) Transporter using HepaRG (AID 2283533; active = hit-call score of the fitted dose curve at least 0.9, where 1 is the maximum; inactive = score below 0.9); conditions: mRNA level, 48 h; actives raise or lower the signal
Method in brief: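 Expression change of TGFB1 in human HepaRG cells is measured after a 48 h chemical exposure, up to 100 uM in 0.5% DMSO vehicle. Curves are fitted in both directions relative to the DMSO baseline.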

TIMP1, TIMP1 (gene 7076) = experiment: LTEA_HepaRG_TIMP1: Life Technologies and Expression Analysis (LTEA) Assay for TIMP1 using HepaRG (AID 2283534; active = hit-call score of the fitted dose curve at least 0.9, where 1 is the maximum; inactive = score below 0.9;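 note: TaqMan qRT-PCR signal normalized to ACTB GAPDH and POLR2A housekeeping genes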); conditions: mRNA level, 48 h; actives raise or lower the signal
Method in brief: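 We dosed human liver HepaRG cultures for 48 hours with up to 100 uM test chemical and measured TIMP1 expression by qRT-PCR. Activity in either direction is fitted relative to the 0.5% DMSO vehicle.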

[11] = read-out: Tumor necrosis factor receptor 1 (TNFRSF1A), TNFRSF1A (gene 7132); experiment: LTEA_HepaRG_TNFRSF1A: Life Technologies and Expression Analysis (LTEA) Assay for Tumor necrosis factor receptor 1 (TNFRSF1A) using HepaRG (AID 2283535; active = hit-call score of the fitted dose curve at least 0.9, where 1 is the maximum; inactive = score below 0.9); conditions: mRNA level, 48 h; actives raise or lower the signal
Method in brief: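 Expression of TNFRSF1A in human HepaRG liver cells was measured by qRT-PCR 48 h after chemical dosing (maximum 100 uM). Bidirectional curve fitting used 0.5% DMSO as baseline.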

[12] = read-out: Thyroid Hormone Responsive (THRSP), THRSP (gene 7069); experiment: LTEA_HepaRG_THRSP: Life Technologies and Expression Analysis (LTEA) Assay for Thyroid Hormone Responsive (THRSP) using HepaRG (AID 2283536; active = hit-call score of the fitted dose curve at least 0.9, where 1 is the maximum; inactive = score below 0.9); conditions: mRNA level, 48 h; actives raise or lower the signal
Method in brief: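 Differentiated human HepaRG cells were exposed in duplicate for 48 h in serum-free induction medium to eight concentrations (top 100 uM, half-log steps, 0.5% DMSO). Expression was quantified by TaqMan qRT-PCR, normalized to ACTB, GAPDH and POLR2A, with bidirectional fitting against DMSO.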

[13] = read-out: Cellular tumor antigen p53 (Homo sapiens) (UniProt P04637); experiment: LTEA_HepaRG_TP53: Life Technologies and Expression Analysis (LTEA) Assay for Tumor Protein P53 (TP53) using HepaRG (AID 2283537; active = hit-call score of the fitted dose curve at least 0.9, where 1 is the maximum; inactive = score below 0.9); conditions: mRNA level, 48 h; actives raise or lower the signal
Method in brief: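 Read-out is TP53 transcript level by microfluidic qRT-PCR, normalised to three housekeeping genes and fitted bidirectionally against DMSO. Human HepaRG cells received compounds for 48 h, highest concentration 100 uM.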

[14] = read-out: UDP glucuronosyltransferase (UGT1A1), UGT1A1 (gene 54658); experiment: LTEA_HepaRG_UGT1A1: Life Technologies and Expression Analysis (LTEA) Assay for UDP glucuronosyltransferase (UGT1A1) using HepaRG (AID 2283538; active = hit-call score of the fitted dose curve at least 0.9, where 1 is the maximum; inactive = score below 0.9); conditions: mRNA level, 48 h; actives raise or lower the signal
Method in brief: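 Differentiated human HepaRG cells in serum-free induction medium were exposed in duplicate for 48 h to eight half-log concentrations up to 100 uM in 0.5% DMSO. UGT1A1 mRNA was quantified by TaqMan qRT-PCR, normalized to ACTB, GAPDH and POLR2A, and fitted bidirectionally against DMSO.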

[15] = read-out: UDP glucuronosyltransferase (UGT1A6), UGT1A6 (gene 54578); experiment: LTEA_HepaRG_UGT1A6: Life Technologies and Expression Analysis (LTEA) Assay for UDP glucuronosyltransferase (UGT1A6) using HepaRG (AID 2283539; active = hit-call score of the fitted dose curve at least 0.9, where 1 is the maximum; inactive = score below 0.9); conditions: mRNA level, 48 h; actives raise or lower the signal
Method in brief: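 Endpoint is UGT1A6 transcript induction or loss in a human liver cell line, quantified by TaqMan qRT-PCR 48 h after dosing. Concentrations ran from 100 uM downward in half-log steps in 0.5% DMSO; activity was fitted in both directions versus vehicle.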

[16] = read-out: X-box binding protein 1 (XBP1), XBP1 (gene 7494); experiment: LTEA_HepaRG_XBP1: Life Technologies and Expression Analysis (LTEA) Assay for X-box binding protein 1 (XBP1) using HepaRG (AID 2283540; active = hit-call score of the fitted dose curve at least 0.9, where 1 is the maximum; inactive = score below 0.9); conditions: mRNA level, 48 h; actives raise or lower the signal
Method in brief: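 Human HepaRG monolayers receive test chemical for 48 h across an eight-point half-log series starting at 100 uM. XBP1 mRNA gain or loss is scored against DMSO by qRT-PCR.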

[17] = LTEA_HepaRG_LDH_cytotoxicity: Cytotoxicity Assessment in the Life Technologies and Expression Analysis (LTEA) Assay (AID 2283563)
Method in brief: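 Human HepaRG hepatic cells are treated with test chemicals for 48 h at up to 100 uM in 0.5% DMSO. Cytotoxicity is scored from medium LDH against the vehicle control.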

[18] = TOX21_p53_BLA_p2_viability: Viability Assessment in the Tox21 HCT-116 p53 Agonism Beta-lactamase Assay, Phase 2 (AID 2283591);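 note: compound exposure lasted 16 h at 37 °C; actives lower the ATP signal meaning cytotoxicity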
Method in brief: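 HCT-116 p53-bla cells (4000/well) rested 5 h at 37C, then received compounds in DMSO (217-fold dilution) for 16 h at 37C, 5% CO2. After the CCF4 read, CellTiter-Glo was added; ATP luminescence was read after 30 min at room temperature.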

[19] = ATG_XTT_Cytotoxicity: Cytotoxicity Assessment in the Attagene TRANS-FACTORIAL HepG2 Assay (AID 2283584);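 for AC50: XTT signal for cell number as viability in transfected HepG2 cells; cells exposed to compound for 24 h before reading; active means loss of viability signal versus DMSO baseline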
Method in brief: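 Transfect HepG2 with GAL4-UAS reporter units, dose compound, incubate 24 h, then measure viable cell number by XTT. Fit concentration response against DMSO baseline.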

Measured: AC50

Sequence of Nuclear factor erythroid 2-related factor 2 (Homo sapiens) (Q16236 whole entry, looked up): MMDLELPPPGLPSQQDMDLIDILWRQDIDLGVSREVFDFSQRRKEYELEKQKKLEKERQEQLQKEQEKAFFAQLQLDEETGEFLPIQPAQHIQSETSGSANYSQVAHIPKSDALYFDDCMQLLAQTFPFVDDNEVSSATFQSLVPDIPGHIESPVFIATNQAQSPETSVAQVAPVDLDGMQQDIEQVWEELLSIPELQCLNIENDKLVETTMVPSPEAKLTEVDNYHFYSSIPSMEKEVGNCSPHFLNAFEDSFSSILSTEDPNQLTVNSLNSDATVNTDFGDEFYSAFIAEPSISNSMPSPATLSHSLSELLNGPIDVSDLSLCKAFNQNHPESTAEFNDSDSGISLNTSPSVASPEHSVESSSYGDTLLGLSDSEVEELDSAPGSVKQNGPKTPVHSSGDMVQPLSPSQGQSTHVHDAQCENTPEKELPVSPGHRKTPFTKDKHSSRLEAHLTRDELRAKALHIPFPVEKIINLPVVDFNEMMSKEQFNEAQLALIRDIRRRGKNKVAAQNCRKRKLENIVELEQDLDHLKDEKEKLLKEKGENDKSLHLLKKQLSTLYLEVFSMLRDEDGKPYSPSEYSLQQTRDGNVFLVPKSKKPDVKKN
Sequence of Signal transducer and activator of transcription 3 (Homo sapiens) (P40763 whole entry, looked up): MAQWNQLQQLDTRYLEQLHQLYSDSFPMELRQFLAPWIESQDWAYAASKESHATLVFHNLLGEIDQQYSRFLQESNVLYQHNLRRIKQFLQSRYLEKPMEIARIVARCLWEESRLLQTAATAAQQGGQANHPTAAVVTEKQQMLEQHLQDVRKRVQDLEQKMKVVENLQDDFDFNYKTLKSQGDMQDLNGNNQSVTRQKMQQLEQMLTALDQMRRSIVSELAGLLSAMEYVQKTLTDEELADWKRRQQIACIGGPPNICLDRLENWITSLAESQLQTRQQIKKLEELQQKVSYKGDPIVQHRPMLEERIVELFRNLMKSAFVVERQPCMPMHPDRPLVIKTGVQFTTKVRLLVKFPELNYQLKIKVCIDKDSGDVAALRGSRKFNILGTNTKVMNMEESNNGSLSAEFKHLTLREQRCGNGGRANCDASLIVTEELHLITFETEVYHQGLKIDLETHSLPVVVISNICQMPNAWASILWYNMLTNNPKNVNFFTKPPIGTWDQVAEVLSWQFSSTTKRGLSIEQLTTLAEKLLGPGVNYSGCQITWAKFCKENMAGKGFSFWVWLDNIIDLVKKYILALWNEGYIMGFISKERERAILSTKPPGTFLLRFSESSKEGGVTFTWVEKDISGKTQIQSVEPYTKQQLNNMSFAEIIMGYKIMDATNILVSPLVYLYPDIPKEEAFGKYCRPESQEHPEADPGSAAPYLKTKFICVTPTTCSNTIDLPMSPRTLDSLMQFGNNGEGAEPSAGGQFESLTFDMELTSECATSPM
Sequence of Cellular tumor antigen p53 (Homo sapiens) (P04637 whole entry, looked up): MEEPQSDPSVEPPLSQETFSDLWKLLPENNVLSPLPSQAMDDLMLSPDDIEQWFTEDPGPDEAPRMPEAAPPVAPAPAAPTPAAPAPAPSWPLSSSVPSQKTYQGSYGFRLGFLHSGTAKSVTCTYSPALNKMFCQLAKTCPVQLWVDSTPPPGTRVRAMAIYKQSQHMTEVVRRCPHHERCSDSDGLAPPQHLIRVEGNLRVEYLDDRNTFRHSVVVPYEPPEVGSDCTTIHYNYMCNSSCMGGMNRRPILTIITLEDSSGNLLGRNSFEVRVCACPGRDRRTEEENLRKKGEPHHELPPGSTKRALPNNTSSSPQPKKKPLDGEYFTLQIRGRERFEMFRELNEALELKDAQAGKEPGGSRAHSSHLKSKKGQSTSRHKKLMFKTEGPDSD

Nc1ccc(C(=O)O)cc1
not listed: [19]
inactive: all other assays above

Oc1ccc(-c2ccccc2)c(Cl)c1
inactive: [19]
active: [19] 159 µM

CC(=O)CCC=C(C)C
inactive: [19]

Cc1noc(NS(=O)(=O)c2ccc(N)cc2)c1C
inactive: [19] | [18]

CC(C)(CO)C(O)C(=O)NCCCO (centres undefined)
inactive: [19]

O=C(Cl)c1ccc(C(=O)Cl)cc1
inactive: [19] | [18]

CCCCC1C(=O)N(c2ccccc2)N(c2ccccc2)C1=O
inactive: [19] | [18]

CCOC(=O)CC(=O)c1ccccc1
inactive: [19]

O=C1CCCCCCCCCCC1
inactive: [19] | [18]

O=C(Oc1ccccc1)c1ccccc1C(=O)Oc1ccccc1
inactive: [19] | [18]
